# D1 ag = human D1 receptor agonism. P21728. HEK293 T-REx D1 cells, calcium flux, agonist mode. activation, % at 2 µM. actives 1% (n = 360,000). AID 504660; in the data active = activation above about 30%; also: 0% is about no effect
#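 Inducible HEK293 T-REx D1 cells, force-coupled to calcium signalling, were plated at 4000 cells/well with tetracycline and held overnight at 30 C. After no-wash calcium dye loading, compound-evoked calcium rise over 180 s flagged agonists.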
# DRD3 antagonist = antagonists of human D3 dopamine receptor | P35462 | D3R cells, DiscoveRx beta-arrestin luminescence, antagonist mode; hits give low values | max response, negative = inhibition, % | actives 2.5% (n = 360,000) | AID 652054; in the data active = max response below about -50%; inconclusive = no clear call, values can overlap the other calls; also: % is scaled to controls: 0 for no effect and ±100 for the full control effect
# Target sequence (P35462 whole entry, looked up): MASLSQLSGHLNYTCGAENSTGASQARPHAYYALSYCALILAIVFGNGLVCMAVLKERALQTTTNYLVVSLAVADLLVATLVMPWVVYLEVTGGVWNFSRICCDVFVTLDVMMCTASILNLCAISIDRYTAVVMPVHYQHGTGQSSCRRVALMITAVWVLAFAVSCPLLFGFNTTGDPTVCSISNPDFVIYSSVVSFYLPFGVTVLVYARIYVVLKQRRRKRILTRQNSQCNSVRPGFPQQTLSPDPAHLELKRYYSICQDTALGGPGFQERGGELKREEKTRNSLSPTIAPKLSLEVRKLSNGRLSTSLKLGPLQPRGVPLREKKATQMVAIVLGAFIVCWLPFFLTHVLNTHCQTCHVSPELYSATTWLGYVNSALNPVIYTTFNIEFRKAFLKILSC
#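 Cells expressing the human receptor were seeded at 1500 cells/well, incubated overnight at 37 degrees C in 5% CO2, then exposed to library compounds with dopamine controls for 90 minutes at 37 degrees C before luminescent detection.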
# D3 ag = D3 dopamine receptor (human) agonism; P35462; actives 0.58% (n = 410,000); max activation, %; D3R DiscoveRx beta-arrestin cells, luminescence, 90 min; AID 652048; in the data active = max activation above about 30%; also: 0% is about no effect
#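 Agonist-mode cell screen: cells plated at 1500/well and incubated overnight at 37 °C, then exposed to library compounds for 90 min at 37 °C. Detection reagent was added for 30–60 min at room temperature, and luminescence was read.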
# D1 antag = blocks dopamine activation of the human D1 receptor; AID 504652; actives 3.2% (n = 360,000); HEK293 TREx D1 cells, calcium flux, dopamine EC80; hits give low values; activity change, negative = inhibition, % at 10 µM; P21728; in the data active = activity change below about -30%; also: % is scaled to controls: 0 for no effect and ±100 for the full control effect
#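 Kinetic fluorescence of a calcium dye serves as the read-out. D1-expressing Hek293 Trex cells, induced overnight at 30 C, are exposed to compound for 180 s before an EC80 dopamine addition, then read 180 s further.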
# D1 PAM = enhances dopamine response at the human D1 receptor; P21728; HEK293 TREx D1 cells, calcium flux, dopamine EC20 potentiation; potentiation, % at 10 µM; actives 0.036% (n = 360,000); in the data active = potentiation above about 30%; also: 0% is about no effect
# The depositor's hits bear a star; u = inconclusive; x = no result given; ! = not confirmed by another sample. Compounds with a hit are over-represented: about 6% of the library has one in this group of screens.
SMILES,D1 ag,DRD3 antagonist,D3 ag,D1 antag,D1 PAM
O=C1CCCC2=C1C(c1ccc(Br)cc1)c1c([nH]c(=S)[nH]c1=O)N2 (stereo unspecified),-2.0,-80.4*,2.6,-7.3,-10.9
COc1ccc(C2=C(C#N)C(=O)OC2)cc1,x,-55.9*,0.5,x,x
CCc1ccccc1NC(=O)c1cn(C)c(=O)c2ccccc12,-1.6,x,-1.3,-68.9*,-0.4
COc1ccccc1NC(=O)C1CCCN(C(=O)Nc2ccc(F)cc2)C1 (stereo unspecified),0.3,7.8,21.2,-81.5*,1.2
COc1ccc(C(CNC(=O)c2cccc(S(=O)(=O)N3CCCCC3)c2)N2CCCC2)cc1 (stereo unspecified),3.7,-51.3*,-12.0,7.0,-2.0
Clc1ccccc1N=C1SCCS1,36.1*,6.0,10.8,6.9,7.7
Cc1ccc(Nc2nc(Cl)nc(NC(C)(C)C)n2)cc1,10.9,64.6,-3.1,-37.4*,-1.1
Cc1ccc(NCCCn2cnc3c(OCc4ccccc4)ncnc32)cc1C,x,-1.6,5.9,x,x
COc1ccc(CNc2nc(-c3ccccc3)nn2C(=O)c2cccs2)cc1,36.9*,-15.0,-8.4,8.7,-0.2
CC(=O)Cc1nsc(NC(=O)c2ccc(-c3cccc(C(F)(F)F)c3)o2)n1,1.9,23.5,-1.7,-18.0,-3.0
Cc1ccc(NS(=O)(=O)c2ccc(C(=O)N3CCCCCC3)cc2)cc1,31.0*,6.4,3.5,-8.1,-8.7
CCCCNC(=S)N(Cc1ccco1)Cc1cc2cc3c(cc2[nH]c1=O)OCCO3,-0.7,12.1,6.2,-46.5*,-4.7
CNC(=S)Nc1ccc(N2CCN(c3ccc(C(F)(F)F)cn3)CC2)nc1,13.9,-51.9*,-23.3,-9.0,-3.3
CCCc1nnc(NC(=O)c2nc(S(=O)(=O)Cc3cccc(C)c3)ncc2Cl)s1,0.7,-67.7*,-8.1,-1.8,5.2
CSc1ccc(CN(C)CC(=O)Nc2ccc(C)cc2Br)cc1,14.6,-55.6*,-35.2,-5.9,2.5
Cc1ccc(-n2nc(C)c(C(=O)NCCCN3CCN(c4ccc(F)cc4)CC3)c2-n2cccc2)cc1,0.1,x,-13.2,4.9,-0.8
Cn1c(SCc2c(F)cccc2Cl)nc2c(c1=O)SCC2,1.6,5.2,-5.9,-30.8*,-8.2
CCOc1ccc(CCn2c3c(c(=O)[nH]c2=O)C(NC(=O)c2ccccc2)(C(F)(F)F)C(=O)N3)cc1OCC (stereo unspecified),-0.4,x,-7.4,-9.5,-5.6
CCn1cc(CNC(=O)c2ccc(OC3CCN(Cc4ccccn4)CC3)cc2)cn1,1.7,-4.7,-3.9,0.5,-5.1
CC(SCc1cc(=O)n2c([nH]c3ccccc32)c1C#N)C(=O)O (stereo unspecified),3.3,-15.0,-1.1,-32.0*,-3.9
C=Cc1ccc(CN2C(=O)N(c3ccc(CC)cc3)S(=O)(=O)c3ccccc32)cc1,5.8,x,2.1,-12.4,-3.4
COc1c(Cl)cc(Cl)cc1C(=O)Nc1ccc(CN2CCOCC2)cc1,4.8,6.1,-6.4,-28.0,-3.8
COc1ccc(NC(=O)C(NC(C)=O)C(=O)NCc2ccccc2)cc1 (stereo unspecified),0.8,-9.2,-4.6,4.3,-4.5
COc1cccc(CNC(=O)CSc2nc(=O)[nH]c3c2CCC3)c1,-1.1,x,8.4,x,0.1
CCOc1ccc(CCN2C(=S)N([C@@H](Cc3ccccc3)CN3CCC[C@@H]3CN3C(=S)NC[C@@H]3Cc3ccc(O)cc3)C[C@@H]2CC(C)C)cc1,x,-0.3,-2.1,x,x
SMILES,D1 ag,DRD3 antagonist,D3 ag,D1 antag,D1 PAM
Nc1ccc2c(c1)OC1(CCCC1)O2,1.3,-18.2,4.0,-36.6*,-3.3
Cc1ccn2c(=O)cc(COc3ccc(NC(=O)COc4ccccc4)cc3)nc2c1,-0.1,x,7.7,7.7,-0.6
CCOC(=O)Cn1c(=O)n(C2CCCCC2)c2nc(-c3cccc(F)c3)nc(C(N)=O)c21,-0.2,x,-2.8,4.8,-1.7
CCOc1ccc2nc(NC(=O)C(CC)Sc3nc(C)cc(=O)[nH]3)sc2c1 (stereo unspecified),0.2,19.0,-8.9,-42.2*,-3.8
O=C(O)c1ccc(C=C(c2nc3ccccc3s2)c2nc3ccccc3s2)cc1,0.5,u,-12.9,-11.4,-1.2
NC(COCc1ccccc1)c1csc(NC(=O)Nc2cccc(Cl)c2)n1 (stereo unspecified),x,18.6,1.9,x,x
O=C(NC1CCN(Cc2ccc(Cl)cc2Cl)CC1)c1ccccc1,27.8,-78.0*,-19.3,-75.9*,-28.1
COc1ccc(-c2cc(C(F)(F)F)nc(S(=O)(=O)CCCC(=O)Nc3cc(C)on3)n2)cc1OC,1.8,u,-10.3,-8.7,-5.3
CC(=O)Nc1cc(C(N)=O)c(Cl)cc1Cl,2.0,-11.0,0.3,-31.3*,-9.2
Oc1ccc(Cl)cc1CNCc1ccc(Cl)nc1,41.6*,-64.6*,-62.3,x,-1.6
CCOc1ccc(NC(=O)Cn2cc(C(=O)c3ccc(CC)cc3)c(=O)c3cc(C)ccc32)cc1,1.0,x,0.0,11.2,1.1
CCOc1cccc(OCCOCCN(C)C)c1,1.9,-8.2,-3.6,-3.5,1.0
Cc1cc(N/N=C/c2ccc([N+](=O)[O-])o2)nc2ccccc12,47.8*,-26.2,-5.2,2.2,0.9
O=C(OCC#CCSc1nnc(-c2cccc3ccccc23)o1)c1ccco1,32.2*!,-21.5,0.2,3.4,4.9
O=C(CSC(=S)N1CCOCC1)Nc1nc(-c2ccccc2)c(-c2ccccc2)o1,1.7,-29.9,7.3,19.3,2.6
O=C(Cn1c(-c2cccs2)cc2cc(F)ccc21)NCCCN1CCN(c2ccccc2F)CC1,2.6,x,27.8,-13.9,-5.5
Cc1ccc2nc(-c3ccc(NC(=S)NC(=O)C(C)C)cc3)sc2c1,2.3,-19.4,-7.5,2.0,-7.0
COc1ccc(-c2ccc(CN3C(CC(C)C)C(=O)N(Cc4cn(CCC5OCCO5)nn4)CCS3(=O)=O)cc2)cc1OC (stereo unspecified),x,-2.3,-3.3,x,x
CC(=O)NC1CC2CCCC(C1)N2CC(=O)NCc1ccc(F)cc1 (stereo unspecified),-2.1,22.2,-1.7,8.9,0.2
C[C@@H](C(=O)NCc1ccccn1)[C@@H]1C[C@@]1(C)[C@@H](NC(=O)OCc1ccccc1)c1ccccc1,-2.1,8.2,0.2,-31.0*,1.9
Cc1ccc(OCC(O)Cn2c(=N)n(Cc3ccccc3)c3ccccc32)cc1 (stereo unspecified),9.9,2.4,2.1,-5.3,-4.6
